Measured values: ChEMBL document CHEMBL3988442, “University of Dundee, Small-Polar-MMV Screening Library” (2021)
Out of some 68,000 compounds screened, about 25 (0.04%) showed an effect of 50% or more. The full list was thinned out, with strong results kept by preference.

Each compound was assayed against T1, Methionyl-tRNA synthetase, putative (Leishmania donovani (strain BPK282A1)) (UniProt E9BF75) (assay: Leishmania donovani Methionine tRNA synthetase (LdMetRS):v6. Primary screen assay).
T1 sequence (whole entry): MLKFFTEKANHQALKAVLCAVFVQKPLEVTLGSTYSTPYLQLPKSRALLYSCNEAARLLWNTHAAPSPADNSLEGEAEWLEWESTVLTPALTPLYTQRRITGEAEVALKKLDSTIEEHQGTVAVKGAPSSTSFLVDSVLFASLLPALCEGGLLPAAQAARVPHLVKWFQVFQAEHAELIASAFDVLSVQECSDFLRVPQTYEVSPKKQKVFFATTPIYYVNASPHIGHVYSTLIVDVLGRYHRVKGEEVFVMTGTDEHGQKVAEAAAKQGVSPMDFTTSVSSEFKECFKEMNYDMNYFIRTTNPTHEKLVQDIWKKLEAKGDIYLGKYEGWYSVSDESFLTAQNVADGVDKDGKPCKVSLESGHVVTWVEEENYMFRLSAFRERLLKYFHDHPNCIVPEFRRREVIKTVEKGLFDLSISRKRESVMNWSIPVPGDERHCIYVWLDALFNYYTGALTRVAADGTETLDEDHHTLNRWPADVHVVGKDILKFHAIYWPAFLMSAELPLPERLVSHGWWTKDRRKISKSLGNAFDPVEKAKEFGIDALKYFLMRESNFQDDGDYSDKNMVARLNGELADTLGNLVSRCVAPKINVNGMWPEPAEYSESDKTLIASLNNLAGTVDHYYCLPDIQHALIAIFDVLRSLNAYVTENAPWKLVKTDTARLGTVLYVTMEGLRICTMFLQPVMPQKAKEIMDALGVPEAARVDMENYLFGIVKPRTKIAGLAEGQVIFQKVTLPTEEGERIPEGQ
Type: functional
Design: conc 80 nM, time 150 minutes

Row | SMILES | inhibition
1 | Cc1nc([C@H]2C[C@@H]3CCN(C(=O)c4ccnnc4)C[C@H]3O2)sc1C | 17%
2 | Cc1ccc(S(=O)(=O)N2C[C@H]3C[C@H](NC(=O)c4ccn(C)n4)[C@H]3C2)cc1 | 11.3%
3 | COc1cccc(-c2noc3c2CN(c2nc(C)ncc2C)CC3)c1 | 15%
4 | NC1CCN(C2CCN(c3ccc(-c4ccco4)cc3)CC2)CC1 | 42.5%
5 | Cc1oc(C(C)C)cc1C(=O)N1C[C@H]2CC[C@@H]1CN(c1ncccn1)C2 | 7.9%
6 | O=S(=O)(NCCSc1nncn1C1CC1)c1ccccc1 | 3.73%
7 | CCS(=O)(=O)CCNC(=O)[C@@]12CNC[C@@H]1CN(C1CCCC1)C2 | 6.92%
8 | CCn1cc(CN2C[C@H]3CC[C@@H]2CN(C(=O)C2CCC2)C3)cn1 | 12.2%
9 | CCc1cc(CN2C[C@H]3CC[C@@H]2CN(C2Cc4ccccc4C2)C3)on1 | 18.8%
10 | NC(=O)c1ccc(OCC(=O)N2CCCC2c2ccc[nH]2)cc1 (stereo not given) | 15.5%
11 | Cc1ccc(-c2ncc(CNc3cnccc3CO)s2)cc1 | 1.86%
12 | O=C(c1ccco1)N1C(CN2CCOCC2)[C@]2(O)CC[C@H]1CC2 (stereo not given in full) | 15.1%
13 | CCN1Cc2nc(OC)c(CNC(=O)C3CCS(=O)(=O)CC3)cc2C1=O | -0.86%
14 | Cc1noc(C)c1CN1CC[C@H]2OCC[C@@H](C(=O)NCC3CC3)[C@H]2C1 | 14.8%
15 | CN(C)CCN1CC[C@H]2[C@@H]1CCN2Cc1ccc2c(c1)OCO2 | 5.56%
16 | Cc1noc([C@@H]2CC[C@@H]3[C@@H](CCN3S(=O)(=O)c3ccccc3)O2)n1 | 21.6%
17 | Cc1ccoc1C(=O)N1CC[C@H]2C[C@H](c3nnc(C4CC4)o3)O[C@@H]2C1 | 15.5%
18 | Cc1oncc1C(=O)N1CC[C@H]2[C@@H]1CCC(=O)N2CC1CCOCC1 | 13.7%
19 | N#Cc1ccccc1CN1C[C@@H]2CC[C@H](C1)N(CC1CCC1)C2=O | 19.4%
20 | CCOCC(=O)N1CC[C@H]2OCC[C@@]2(COc2ncccc2F)C1 | 6.53%
21 | Cc1nnc(NC(=O)NCc2ccc(N3CCNC(=O)C3)cc2)s1 | 9.92%
22 | O=C1NC(c2ccccc2)=N[C@@]12CC[C@@H]1CN(S(=O)(=O)C3CC3)C[C@@H]12 | 6.19%
23 | O=S(=O)(C1CC1)N1C[C@@H]2CN(Cc3ccoc3)CCO[C@@H]2C1 | 8.7%
24 | O=C(c1ccco1)N1C[C@@H]2CN(c3ccccn3)C[C@@H]2C1 | 6.11%
25 | O=C1OCCN1CC(=O)N1C[C@H]2CC[C@@H]1CN(C(=O)c1ccccc1)C2 | 10.6%
26 | COCCN1CCN(Cc2ccc(F)c(C)c2)[C@H]2CS(=O)(=O)C[C@H]21 | 0.741%
27 | c1coc(CN2CCO[C@H]3[C@H](OCC4CC4)CC[C@@H]32)c1 | 13.7%

Row | SMILES | inhibition
28 | O=C(CCNC(=O)c1ccccc1F)NCCNc1cccnc1 | 120%
29 | CS(=O)(=O)NC[C@]12COC[C@H]1CN(CCc1ccccc1)C2 | 13.1%
30 | CCc1[nH]c2c(CNc3cncc(C(=O)N(C)C)n3)cc(F)cc2c1C | 28.6%
31 | Cc1cccc(N2CC[C@@H]3[C@@H](CO[C@H]3CNC(=O)c3ccco3)C2)n1 | 13.1%
32 | Cc1cnccc1CN(C)C(=O)c1ccc(Cn2cnnn2)cc1 | 2.48%
33 | c1ccc(CN2C[C@H]3CC[C@@H]2CN(Cc2nnc(C4CC4)o2)C3)cc1 | 12.8%
34 | CN(C)C(=O)N1CCN(c2ccc3ccc(C(=O)NC4CC4)cn23)CC1 | 20.2%
35 | O=C(N1CCOCC1CO)C1(c2cccs2)CCCC1 (stereo not given) | 8.7%
36 | CN1CCCC[C@@H]2[C@H]1[C@@H](c1ccccc1)CCN2C(=O)c1ccncc1 | 12.5%
37 | Cc1cc(C)n(C2=NC(NCCC(C)C)c3c(sc4c3CCCC4)N2)n1 (stereo not given) | 16.4%
38 | CS(=O)(=O)NC[C@H]1OC[C@H]2CN(Cc3ccsc3)CC[C@H]21 | 17.8%
39 | O=C(O)CC1COCCN1C(=O)C1(c2ccc(Cl)cc2)CCC1 (stereo not given) | 52.2%
40 | Cc1nc(CC(=O)N2c3ccccc3OCC2C)cs1 (stereo not given) | 6.21%
41 | OCCCN(CCn1cncn1)c1ccccc1 | 8.36%
42 | Cc1nonc1CC(=O)N1C[C@@H]2CC[C@H](C1)N(Cc1ccccc1)C2=O | 6.88%
43 | CC1=N[C@@]2(CC[C@@H]3CN(CC4CC4)C[C@@H]32)C(=O)N1CC(C)C | 14.9%
44 | CC(C)c1nnc(NCCS(C)(=O)=O)s1 | 1.24%
45 | O=C(C[C@@H]1COC[C@H]2CN(Cc3ccc(F)cc3)C[C@@H]12)N1CCCCO1 | 12.9%
46 | Cc1ccccc1C(=O)N1C[C@@H]2CCN(c3cccnc3)C[C@@H]2C1 | 10.5%
47 | O=C(NCC1CCOCC1)[C@H]1C[C@@H]2CCN(Cc3ccccc3)C[C@H]2O1 | 18.4%
48 | Cc1cnn(CCNCc2c(C)nn(-c3ccccc3)c2C)c1 | 121%
49 | Cn1cc(C(=O)N[C@@H]2CN(Cc3cccs3)[C@@H]3CCCO[C@@H]32)cn1 | 16.3%
50 | CN(C(=O)c1cccc(C(=O)NCC(F)(F)F)c1)c1ccccc1 | 3.94%
51 | CCN1C(=O)[C@]2(CC[C@@H]3CN(S(=O)(=O)CC(C)C)C[C@@H]32)N=C1C | 16.2%
52 | Cc1cccc(C(=O)N2C[C@H]3CC[C@@H]2CN(S(=O)(=O)N(C)C)C3)n1 | 19.9%
53 | CC(C)CN1Cc2nc(N3CCC(O)CC3)ncc2C1=O | 7.08%
54 | CCCN1CCN(Cc2cccc(OC)c2)[C@H]2CS(=O)(=O)C[C@H]21 | 12.4%

Row | SMILES | inhibition
55 | O=C1C[C@H]2CC[C@@H](CN1)N2C(=O)CCc1ccc2c(c1)OCO2 | 17%
56 | Cc1ccccc1C(=O)NCc1ccc(N2CCNC(=O)C2)cc1 | 14.1%
57 | O=S(=O)(CCSc1nccn1C1CC1)c1ccccc1 | -9.32%
58 | CO[C@H]1C[C@@H]2CN(C(=O)c3cc4ccc(F)cc4[nH]3)C[C@@H]2C1 | 13.3%
59 | CCCOc1cc(C)c2c(c1C)C[C@H]([C@H](C)C(=O)O)CC2 | 2.26%
60 | COCCN1C(=O)CC[C@]12CC[C@@H](NCc1nccs1)CC2 | 7.27%
61 | CC1CCN(c2ccc(C(=O)N3CCCC3c3ccc[nH]3)cn2)CC1 (stereo not given) | 78.5%
62 | c1csc(CN2C[C@@H](n3cccn3)[C@H]3OCCC[C@H]32)c1 | 10.1%
63 | Cn1cc(CN2C[C@@H](N3CCCC3=O)[C@H]3OCCC[C@H]32)cn1 | 6.57%
64 | CN(C)C(=O)NCc1cc2n(n1)CCN(C[C@H]1[C@@H]3CNC[C@@H]31)C2 | 12%
65 | Cc1oncc1C(=O)N1CC[C@H]2[C@@H]1CCC(=O)N2c1cccnc1 | 17.6%
66 | Cn1ccnc1CN1C[C@H]2CN(S(C)(=O)=O)CCN2C1=O | 12%
67 | Cc1ccc(CN2CCC[C@]3(C(=O)O)CN(c4ncccn4)C[C@@H]3C2)o1 | 14.6%
68 | Cc1nc(CN(C)C(=O)c2ccc(Cn3cnnn3)cc2)cs1 | 123%
69 | Cc1ccc(C(=O)N2C[C@@H](N3CCN(C)CC3)[C@H]3OCCC[C@H]32)cn1 | 14.1%
70 | Cc1occc1C(=O)N1CCO[C@H]2[C@H](Oc3cccnc3)CC[C@@H]21 | 3.85%
71 | O=C(NCCc1ccccn1)[C@@]12CCO[C@@H]1CCN(c1ncccn1)C2 | 18.5%
72 | O=S(=O)(NCCSc1nccn1C1CC1)c1ccccc1 | 67.7%
73 | O=C([C@@H]1COC[C@H]2CN(C3CCCCC3)C[C@H]21)N1CCOCC1 | 14.6%
74 | Cc1ccc(CN2CC[C@H]3OCC[C@@]3(C(=O)N3CCCO3)C2)o1 | 6.85%
75 | CC(C)CC(=O)N1CC[C@@H]2[C@H](CC1)N(Cc1cccnc1)CCS2(=O)=O | 15.2%
76 | NC(=O)N1CC[C@H]2CO[C@H](CNC(=O)c3ccnnc3)[C@H]2C1 | 15%
77 | CC(C)N1[C@H](CN2CCCC2)C[C@@H]2CN(Cc3cnn(C)c3)CC[C@@H]21 | 12.3%
78 | CC1COc2ccccc2N1C(=O)CCc1cscn1 (stereo not given) | 59%
79 | Cc1ncc(CN2CCOC(CNc3cccnn3)C2)s1 (stereo not given) | 13.2%
80 | CNC1CCN(C2CCN(c3ccc(-c4ccco4)cc3)CC2)CC1 | 21%
81 | Cc1nc(C)n(CC2CCCN2Cc2nc3ccccc3nc2C)n1 (stereo not given) | 13.3%

Row | SMILES | inhibition
82 | COC(=O)CNC(=O)c1cccc(C(=O)N(C)c2ccccc2)c1 | 95%
83 | CCCN1C[C@H]2CC[C@@H]1CN(Cc1cccc(O)c1)C2 | 3.78%
84 | CC(C)c1nc(N2CCC(N3CCSCC3)CC2)c2cnn(C)c2n1 | 12.3%
85 | Cc1cncc(C(=O)N2C[C@H]3CCC[C@@]3(COc3ccccn3)C2)c1 | 8.5%
86 | CCS(=O)(=O)N1CC[C@H]2O[C@H](c3nc(C)no3)CC[C@H]21 | 21%
87 | CSc1ncccc1C(=O)N1C[C@H]2CC[C@@H]1CN(C(=O)N(C)C)C2 | 16.9%
88 | O=C1CC[C@H]2CN(c3ncccc3F)CC[C@H]2N1CCc1ccccc1 | -0.347%
89 | Cn1cc(CN2CCO[C@H]3C(Cn4cccn4)CC[C@@H]32)cn1 (stereo not given in full) | 11.4%
90 | CCC(C)NC(=O)c1ccc(-c2ccco2)[nH]c1=O (stereo not given) | 86.2%
91 | CNc1cc(-c2ccccc2CN)c2cc[nH]c2n1 | 23.4%
92 | Oc1ccc(N(CCc2ccccc2)CCn2cncn2)cc1 | 70%
93 | O=C1[C@H]2CN(S(=O)(=O)c3ccccc3)C[C@H]2CN1Cc1cccnc1 | 4.19%
94 | CNC(=O)[C@H]1C[C@@H]2CN(Cc3ccccc3)C[C@H]1O2 | 15.9%
95 | CCc1[nH]c2c(CNc3cncc(C(=O)OC)n3)cc(C)cc2c1C | 123%
96 | CS(=O)(=O)N1CC[C@H]2O[C@H](C(=O)NCCc3ccccn3)CC[C@H]21 | 7.41%
97 | CCC(=O)N1CC[C@@H]2[C@H](CC1)N(Cc1cccc(C)n1)CCS2(=O)=O | 14.2%
98 | COCCCN1C(=O)CC[C@H]2CN(c3cnc4ccccc4n3)CC[C@H]21 | -5.03%
99 | CNC(=O)[C@@]12CCC3(CCNCC3)[C@@H]1CN(S(C)(=O)=O)C2 | 18.3%
100 | COCCNc1nc(-n2nc(C)cc2C)nc2sc3c(c12)CCCC3 | 9.06%
101 | O=C(CCn1cc(Cl)cn1)N1C[C@@H]2CC[C@H](C1)N(Cc1ccccn1)C2 | 15.8%
102 | Cc1cnn(CCNCc2c(C)nn(Cc3ccccc3)c2C)c1 | 9.32%
103 | CC1=N[C@@]2(CC[C@@H]3CN(Cc4ccccc4C)C[C@@H]32)C(=O)N1CC1CC1 | 6.09%
104 | CCCN1C[C@H]2CC[C@@H]1CN(c1nnc(C(C)C)s1)C2 | 9.31%
105 | CCN(CC)S(=O)(=O)CCNc1nnc(C(C)C)s1 | -0.621%
